Rab9 promoter act – activates the Rab9 promoter; Potency, µM (titrated, usually from 9.22 µM), for the others: top-dose activation, negative = inhibition, most hits filed as activators; Huh7 Rab9 promoter-luciferase reporter, luminescence, 24 h; hit rate 2.8% among 320,000; AID 485297; further: % of control where 0% means no effect; nearly all actives have a fitted effect of over 60% in size
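Huh7 cells stably carrying Rab9 promoter–luciferase reporter, plated 1500 cells/well, compound added after 2 h and incubated 24 h at 37 °C; luciferase luminescence then read after 10 min with detection reagent.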
FLuc counter – firefly luciferase modulation, counter-screen for miR-21 project. P08659. purified FLuc, Km substrates, luminescence inhibition. Potency, µM (doses to about 57.5 µM), for the others: at the highest dose activity change, negative = inhibition, usual class: inhibitors. hit rate 6.9% among 360,000. AID 588342;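 further: plate controls were vehicle for no effect and reference inhibitor for full effect; nearly all actives have a fitted effect of over 55% in size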
Target sequence (P08659 whole entry, looked up): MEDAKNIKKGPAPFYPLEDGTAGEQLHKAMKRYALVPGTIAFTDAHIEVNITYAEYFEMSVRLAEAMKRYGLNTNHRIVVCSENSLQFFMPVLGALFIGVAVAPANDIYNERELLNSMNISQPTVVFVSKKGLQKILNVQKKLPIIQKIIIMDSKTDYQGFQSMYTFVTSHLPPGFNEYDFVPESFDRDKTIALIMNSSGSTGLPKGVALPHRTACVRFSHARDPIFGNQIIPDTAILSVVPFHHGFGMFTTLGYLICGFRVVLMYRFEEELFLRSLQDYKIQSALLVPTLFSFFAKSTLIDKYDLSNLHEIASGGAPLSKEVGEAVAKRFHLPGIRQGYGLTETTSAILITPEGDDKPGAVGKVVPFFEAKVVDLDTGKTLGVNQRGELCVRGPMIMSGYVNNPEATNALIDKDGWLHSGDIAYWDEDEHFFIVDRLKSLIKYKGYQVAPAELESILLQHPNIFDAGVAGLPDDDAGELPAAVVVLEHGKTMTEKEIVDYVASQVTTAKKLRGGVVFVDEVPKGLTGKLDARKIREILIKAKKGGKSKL
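Purified P. pyralis luciferase (10nM final) with 10uM D-luciferin and 10uM ATP (Km levels) in 50mM Tris acetate pH 7.5, 10mM Mg acetate, 0.01% Tween-20, 0.05% BSA; qHTS 6-point titration, ~60 µM downward; luminescence read.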
ELG1 genotox – inducers of genotoxicity in HEK293T ELG1-luciferase cells. hit rate 1.3% among 330,000. HEK293T ELG1-luciferase reporter, luminescence, 16 h. Potency, µM (series often up to 46 µM), for inactives: top-dose activity change, positive = activation, most hits filed as activators. AID 504466; further: % of control where 0% means no effect; nearly all actives have a fitted effect of over 60% in size
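Genotoxic stress is detected as increased luminescence from luciferase-tagged ELG1 in HEK293T cells, measured with ONE-Glo after a 16 hr treatment at 37 °C.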
SMN2 splice enh – enhancers of SMN2 splice variant expression | HEK293 SMN2-luciferase splicing reporter, luminescence, 30-36 h | Potency, µM (doses to about 46.1 µM), inactives show at the top dose activity change, positive = activation, actives largely listed as activators | hit rate 2.8% among 210,000 | AID 1458; further: % of control where 0% means no effect; nearly all actives have a fitted effect of over 55% in size
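HEK293 cells carry an SMN2 minigene-luciferase reporter in which exon 7 inclusion puts luciferase in frame. Cells were seeded at 2000 cells/well, attached for 10-12 hours, then exposed to compounds for 30-36 hours at 37C before ONE-Glo luminescence.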
Luc counter – blocks Kinase-Glo luciferase, a counter-screen artifact; Q27757; Kinase-Glo luciferase, ATP luminescence, 8 min; Potency, µM (highest dose often 38.3 µM), for the others: at the highest dose activity change, negative = inhibition, actives largely listed as inhibitors; hit rate 0.28% among 200,000; AID 1379; further: on the % scale 0 is the no-effect control and ±100 the full control effect; nearly all actives have a fitted effect of over 60% in size
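Substrate mix (final 50 mM imidazole pH 7.2, 50 mM KCl, 7 mM MgCl2, 10 uM ATP, 0.01% Tween 20, 0.05% BSA) plus pin-tool compound, then Kinase-Glo detection mix; 8 min ambient, luminescence read.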
NPC1 prom act – activators of NPC1 promoter; Huh7 NPC1 promoter luciferase reporter, 24 h; Potency, µM (highest dose often 9.22 µM), for inactives: at the highest dose activation, hits mostly activators; hit rate 2.4% among 320,000; AID 485313; further: % of control where 0% means no effect; nearly all actives have a fitted effect of over 60% in size
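Huh7 cells stably carrying NPC1 promoter–luciferase, plated in Opti-MEM with 10% FBS for 2 h, were exposed to compound in DMSO for 24 h at 37 °C; luciferase reagent was added for 10 min and luminescence read.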
The depositor's hits bear a star; ? = inconclusive; · = no result given; [ ] = dose if it differs, or a comment. A selection: hits, their analogues and other compounds. The true share with any hit is near 7.5%. The call rests on the fitted dose curve; in most records, active means well fitted curve in the direction sought with a large enough effect; inconclusive means small, poorly fitted or top-dose-only effect, or another doubt; inactive means no such curve, though single readings can be large; an effect the other way counts as inactive or inconclusive. Potency means the concentration at half of the fitted maximal effect.

SMILES	Rab9 promoter act	FLuc counter	ELG1 genotox	SMN2 splice enh	Luc counter	NPC1 prom act
Oc1cc2c(cc1O)C(c1ccccc1)CNCC2 (stereo not given)	1%[46.1 µM]	·	·	9%	-10%	0%[46.1 µM]
CCOc1ccc(C(=O)NCC(=O)OCC(=O)Nc2ccccc2OCC)cc1	-3%	24µM*	1%	2%	0%	1%
COc1ccccc1N(/N=C1\Sc2ccccc2C1=O)C(C)=O	4.5µM*	12µM*	0.92µM*	·	·	25%
CSc1nnc(-c2ccc(F)cc2)o1	7%	-14%	9%	-2%	1%	-3%
CC(=O)c1c(C)[nH]c(C(=O)OCC(=O)Nc2nnc(-c3ccccc3)o2)c1C	-7%	21µM*	-2%	·	·	-3%
C=CCn1c(COc2ccccc2F)nnc1SCC(=O)c1c[nH]c2ccccc12	-1%	-3%	-1%	-7%	-1%	-3%
CCc1ccc(-n2nc(C)c3c(C)cc(=O)n(CC(=O)Nc4ccccc4C(=O)OC)c32)cc1	·	-1%	·	·	·	·
Cc1cnc(C(=O)Nc2ccc(F)c(F)c2)cn1	2.5µM*	?	16µM*	13µM*	-16%	?
CN(C)C(=O)CSc1ccc(S(=O)(=O)N2CCOCC2)cn1	-4%	3%	1%	·	·	-1%
c1ccc(-c2noc(-c3ccc4c(c3)OCO4)n2)cc1	0.28µM*	0.48µM*	0.41µM*	5µM*	10µM*	0.45µM*
O=C(NCC1CC1)Nc1cccc(Cl)c1	23%	?	10%	·	·	6%
Cc1ccccc1C(=O)Nc1ccc(O)cc1C(=O)O	-2%	?	-1%	4%	-1%	0%
N/C(=N\OC(=O)CCCc1ccccc1)c1ccccn1	0%	2.1µM*	2%	26%	-12%	5%
COc1ccccc1-c1nccc(NCc2cnc(C)cn2)n1	·	·	·	-2%	0%	·
Cc1cc(C(=O)CSc2nc3ccccc3[nH]2)c(C)n1Cc1ccco1	0.5µM*	0.76µM*	?	?	-1%	0.71µM*
Cc1ccccc1NC(=O)C(=O)Nc1ccccc1C	0.89µM*	?	?	·	·	1.3µM*
N#C/C(=C\c1cccs1)C(=O)Nc1nccs1	2.8µM*	4.3µM*	?	?	-9%	3.5µM*
CCOC(=O)c1c(NC(=O)COc2ccc3ccc(=O)oc3c2)sc(C(=O)N(C)C)c1C	3%	5%	-4%	·	·	0%
Cn1cnnc1SCC(=O)c1cc2ccccc2o1	-1%	-3%	1%	6%	2%	-1%
O=C(Nc1ccc(NC(=O)c2cccs2)cc1)c1ccccc1	4µM*	-10%	?	·	·	?
O=C(Nc1cccc(N2CCCC2)c1)c1cccs1	29%	17µM*	-2%	-22%	-4%	22%
Cc1ccc2nc(C)c(C(=O)N/N=C/c3ccc(C(=O)O)cc3)cc2c1	?	5.4µM*	5%	·	-1%	-4%
O=C(COC(=O)c1ccc([N+](=O)[O-])o1)Nc1ccc(F)cc1	·	·	0%	·	·	·
COc1ccc(NC(=S)Nc2cc(-c3ccccc3)[nH]n2)cc1Cl	-3%	?	-4%	11%	3%	-4%
O=C(c1cc(COc2ccc(F)cc2F)on1)N1CCN(C(=O)c2ccco2)CC1	-3%	-12%	-8%	·	·	0%
SMILES	Rab9 promoter act	FLuc counter	ELG1 genotox	SMN2 splice enh	Luc counter	NPC1 prom act
Cc1ccc(OCC(=O)Nc2cccc(S(=O)(=O)NC3=NCCCCC3)c2)cc1C	-1%	15µM*	-5%	·	·	0%
Cc1occc1C(=O)Nc1ccc2c(c1)OCCO2	1.3µM*	8.5µM*	?	?	7.1µM*	3.2µM*
COc1ccc(NC(=O)c2cccs2)cc1O	?	15µM*	?	?	?	?
CC1CCN(C2=NC(=O)/C(=C/c3cccc(O)c3)S2)CC1	-6%	?	12%	·	·	-6%
O=C(C1CCC1)N1CCc2cc(S(=O)(=O)NCc3ccc(F)cc3)ccc21	·	-1%	·	-8%	·	·
Cc1cc(C)c2c(=O)cc(C(=O)Nc3ccccc3C(F)(F)F)oc2c1	·	-1%	·	10%	·	·
Clc1ccc(-c2nnc(-c3ccccc3)o2)c(Cl)c1	0.89µM*	0.43µM*	?	2.5µM*	?	0.4µM*
Nc1ccc(C(=O)OCC(=O)c2cccc([N+](=O)[O-])c2)cc1	12%	24µM*	9%	-4%	-8%	2%
O=C(Nc1ccc(-c2nc3ccccc3[nH]2)cc1)c1cccc(N2C(=O)CCC2=O)c1	3%	-17%	1%	-7%	-1%	15%
CCCc1ccc(C(=O)NNC(=O)c2ccc(Br)cc2)cc1	0%	3%	-1%	-21%	0%	-2%
Cc1ccc(SCc2ccc(C(=O)Nc3nccs3)o2)cc1	?	15µM*	8%	·	·	?
Cc1csc(CNc2ncnc3ccc(-c4ccco4)cc23)c1	10%	-2%	·	·	·	-6%
O=C(CN1C(=O)CCSc2ccc(S(=O)(=O)N3CCCC3)cc21)Nc1ccccc1	-6%	-2%	2%[9.26 µM]	·	·	-9%
O=C(Nc1ccc(-c2cn3ccccc3n2)cc1)c1cccs1	3.5µM*	1.9µM*	?	11µM*	-24%	1.8µM*
Nc1ccc(C(=O)N/N=C\c2cc(N=Nc3cccc4ccccc34)ccc2O)cc1	1%	7.6µM*	-7%	-76%	0%	-7%
CCOC(=O)CC(NS(=O)(=O)c1cc(-c2cc(C)no2)ccc1C)c1ccc(C)cc1 (stereo not given)	·	-11%	·	·	·	·
CC(=O)Nc1ccc(NC(=O)CSc2nnc(C)c(=O)[nH]2)cc1	1%	-7%	-1%	-2%	-1%	-4%
CC(=O)c1ccc(O)c(CC=C(C)C)c1	-2%	-2%	-15%	·	·	-3%
Cc1cccc(NC(=O)C2CCN(c3nc4ccccc4[nH]3)CC2)c1C	·	2%	·	·	·	·
CCn1cc(Br)c(C(=O)Nc2cccc(SC)c2)n1	?	24µM*	?	35µM*	3%	25%
COC(=O)Cc1c(C)nc2nc(-c3ccccc3)[nH]n2c1=O	2%	17µM*	7%	24%	-6%	8%
Clc1ccccc1CSc1snnc1-c1ccccc1	29%	21µM*	?	-10%	-1%	22%

Compound activity as filed in PubChem BioAssay.
